Compounds without any hit were thinned out: in the full panel of roughly 83,000, 20% have a hit.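 Compound tested at a single concentration for 48 hours in 96-well plates; a percent growth value below 10 was scored as active.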 Unmarked numbers belong to inactive results. The source made the active and inactive calls.
Tested on: HCC-2998 colon
Experiment: NCI-60 one-dose screen, 48 h (100 = growth as untreated, 0 = no growth, -100 = all killed)
Details: 10 µM unless noted

Compound	growth
Cc1cccc(Oc2ccc(Nc3ncnc4ccc(NC(=O)CNCCO)cc34)cc2Cl)c1	66.8%
COc1cc(/C=C2\C(=O)N(Cc3ccc(Cl)cc3)c3ccccc32)cc(OC)c1OC	-28.5% (active)
Cc1ccc(O)c(C(=O)O)c1	110%
Cc1nccc2c3ccc(OCc4cn(-c5ccc(Cl)cc5)nn4)cc3n(CCCc3ccccc3)c12	70.9%
O=[N+]([O-])c1cccc(-c2nc(-c3ccc(Cl)cc3Cl)cn2-c2ccccc2)c1	-1.15% (active)
CC(C)CCSc1nc(NNC(N)=O)c(C#N)c(-c2ccccc2)n1	102%
O=C1C(=O)c2c(nc3ncccn23)-c2ccccc21	-92.7% (active)
Cc1c2c(cc[n+]1Cc1ccc(F)cc1)c1ccc(OCc3cccc(F)c3)cc1n2Cc1cccc(F)c1	-92.5% (active)
CCOC(=O)C1=C(C)NC(C)=C(C(=O)OCC)C1c1cc(Br)c(O)c(OC)c1	63.6%
COc1cc(C(=O)c2cnc(-c3ccc4cc[nH]c4c3)[nH]2)cc(OC)c1OC	6.12% (active)
O=c1[nH]nc(-c2ccc(Br)cc2)cc1Cc1ccc(O)cc1	118%
S=c1[nH]cccc1-c1nnc2n1Nc1nc3ccccc3cc1CS2	98.5%
COc1cccc(CCC(=O)c2cc3c(N)c(C(=O)Nc4cccc(Cl)c4C)sc3nc2C)c1	6.58% (active)
O=C1Nc2cc(-c3ccncc3)ccc2/C1=C/c1ccc[nH]1	72.2%
COc1ccc(-c2nn(Cc3ccccc3)c3c2-c2oncc2CC3)cc1OC	107%
CN1CCN(CC#CCNC(=O)[C@]23CCC(C)(C)C[C@H]2C2=CC[C@@H]4[C@@]5(C)Cc6c([nH]c7ccccc67)C(C)(C)[C@@H]5CC[C@@]4(C)[C@]2(C)CC3)CC1	80%
NC(=O)c1cccc(-n2ccc3cc(NC(=O)Nc4cc(C(F)(F)F)cc(C(F)(F)F)c4)ccc32)n1	88.2%
COc1cc(C(=O)/C=C/c2c(C)n([O-])c3ccc(Cl)cc3[n+]2=O)cc(OC)c1OC	100%
O=C(CNCCO)Nc1ccc2ncnc(Nc3ccc(OCc4cccc(F)c4)c(Cl)c3)c2c1	97%
CC[C@@]12C=CCN3CC[C@]4(c5cc(NC(=O)COc6cc(OCC(=O)Nc7cc8c(cc7OC)N(C)[C@H]7[C@@](O)(C(=O)OC)[C@H](OC(C)=O)[C@]9(CC)C=CCN%10CC[C@]87[C@@H]%109)cc7oc(-c8ccccc8)cc(=O)c67)c(OC)cc5N(C)[C@@H]4[C@](O)(C(=O)OC)[C@H]1OC(C)=O)[C@H]32	-8.78% (active)
Cc1cc2nc(-c3ccccc3)c(-c3ccccc3)nc2cc1C	104%
CCCCCCOc1ccc(/C=N/Nc2cc(C)nc3ccc(Br)cc23)cc1	-94.5% (active)
COc1ccc(CC(C)=C(c2ccc(OCCN(C)C)cc2)c2ccc(OCCN(C)C)cc2)cc1	89%
CC(=O)NCCCS(=O)(=O)O	102%

From PubChem BioAssay (NCI)
